{
  "source": "PubChem BioAssay AID1220",
  "about": "(Sanford-Burnham Center for Chemical Genomics, 2008)",
  "note": "The whole screen tested about 190,000 compounds, of which about 1,300 (0.68%) were called active. This is one part of a sample in which actives are shown more often than they occur. Rule as the data show it: active = inhibition above about 50%; inactive = the rest.",
  "data": [
    {"target": "Mannose-6-phosphate isomerase (Homo sapiens) (UniProt P34949)", "sequence (P34949 whole entry, looked up)": "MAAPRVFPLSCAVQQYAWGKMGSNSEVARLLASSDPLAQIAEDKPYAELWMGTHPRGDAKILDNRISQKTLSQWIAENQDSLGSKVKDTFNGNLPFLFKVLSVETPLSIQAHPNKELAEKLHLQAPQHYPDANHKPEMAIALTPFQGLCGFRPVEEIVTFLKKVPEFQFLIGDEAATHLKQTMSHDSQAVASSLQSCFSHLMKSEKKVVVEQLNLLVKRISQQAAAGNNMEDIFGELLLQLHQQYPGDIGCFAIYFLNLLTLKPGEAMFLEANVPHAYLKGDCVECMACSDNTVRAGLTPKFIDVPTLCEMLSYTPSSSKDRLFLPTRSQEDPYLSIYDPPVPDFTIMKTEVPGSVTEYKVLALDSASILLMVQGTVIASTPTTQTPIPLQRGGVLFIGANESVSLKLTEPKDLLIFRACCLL", "experiment": "human PMI inhibitors, high substrate, primary screen, biochemical, fluorescence intensity, high mannose 6-phosphate (AID 1220)", "conditions": "recombinant PMI enzyme, coupled fluorescence intensity; at 20 µM; stronger effect = higher value", "values": [
      {"compound": "COCCN1CCCC(CNCc2cn(C)nc2-c2ccc(Oc3ccccc3)cc2)C1", "note": "(stereo not drawn)", "inhibition": "10.6% (inactive)"},
      {"compound": "Clc1ccc(OCCSc2ncccn2)cc1", "inhibition": "11.9% (inactive)"},
      {"compound": "CCC1CCCCN1CCNC(=O)C1CCN(S(=O)(=O)c2c(C)noc2C)CC1", "note": "(stereo not drawn)", "inhibition": "1.5% (inactive)"},
      {"compound": "COc1ccc2ccccc2c1C(O)c1nccn1C", "note": "(stereo not drawn)", "inhibition": "64.7% (active)"},
      {"compound": "CCOC(=O)c1ccccc1N=N/C(C(C)=O)=C(/C)O", "inhibition": "3.4% (inactive)"},
      {"compound": "C=CCn1c(=N)c(C(=O)OCC)cc2c(=O)n3cc(C)ccc3nc21", "inhibition": "-2.4% (inactive)"},
      {"compound": "CC(=O)C1=C(C)OC(N)=C(C#N)C1c1ccncc1", "note": "(stereo not drawn)", "inhibition": "-5.8% (inactive)"},
      {"compound": "Cc1nc2cc(C)c(C)cc2s1", "inhibition": "-8.8% (inactive)"},
      {"compound": "O=C(O)c1ccc(COc2ccc3ccccc3c2/C=C2/NC(=O)N(Cc3ccc(F)cc3)C2=O)cc1", "inhibition": "52.7% (active)"},
      {"compound": "Cc1cccc[n+]1C1C(c2ccc([N+](=O)[O-])cc2)C(C#N)=C(C(=C=[N-])C#N)NC1(O)C1CC1", "note": "(stereo not drawn)", "inhibition": "15.2% (inactive)"},
      {"compound": "Cc1ccc(N2C(=O)/C(=C\\c3ccco3)SC2=S)cc1", "inhibition": "39.7% (inactive)"},
      {"compound": "O=S(=O)(Cc1ccccc1)NCC1CCCN(Cc2ccc3nonc3c2)C1", "note": "(stereo not drawn)", "inhibition": "7.4% (inactive)"},
      {"compound": "Cn1c(CN2CCOCC2)c(C#N)c2ccccc21", "inhibition": "3% (inactive)"},
      {"compound": "COc1ccccc1OCC(=O)Nc1ccccn1", "inhibition": "1.4% (inactive)"},
      {"compound": "CC(C)CN(Cc1c(O)ccc2ccccc12)CC(C)C", "inhibition": "68.8% (active)"},
      {"compound": "CCCC(=O)NC(c1ccccc1Cl)c1c(O)ccc2ccccc12", "note": "(stereo not drawn)", "inhibition": "13.4% (inactive)"},
      {"compound": "NNC(=O)COc1ncn(-c2ccccc2)n1", "inhibition": "4.5% (inactive)"},
      {"compound": "CCOC(=O)C1=C(CSc2nc(CC)c(C)cc2C#N)OC(N)=C(C#N)C1c1ccc(OC)cc1", "note": "(stereo not drawn)", "inhibition": "52.3% (active)"},
      {"compound": "O=C(CN1CCSCC1)N/N=C/c1ccc(F)c(F)c1", "inhibition": "-7.6% (inactive)"},
      {"compound": "CCN1C(=O)/C(=C/C=C2/SCCN2C)SC1=S", "inhibition": "27.6% (inactive)"},
      {"compound": "Cc1cc(C)n(/N=C\\c2c(O)ccc3ccccc23)c(=O)c1C(N)=O", "inhibition": "22.5% (inactive)"},
      {"compound": "COc1cc(-c2cc(N)n(S(=O)(=O)c3ccccc3)n2)cc(OC)c1OC", "inhibition": "-2.1% (inactive)"},
      {"compound": "O=c1c2cc(Br)ccc2nc(-c2ccc([N+](=O)[O-])cc2)n1O", "inhibition": "-16.5% (inactive)"},
      {"compound": "COc1ccc(C2CCCN2C(=S)Nc2ccc(C)cc2Cl)cc1OC", "note": "(stereo not drawn)", "inhibition": "2.1% (inactive)"},
      {"compound": "CCOC(=O)C1C(c2ccccc2)N(C)OC1(O)C(F)(F)F", "note": "(stereo not drawn)", "inhibition": "6.7% (inactive)"},
      {"compound": "Cc1cccc(N2CCC(N3CCN(C4CCCCC4)C(CCO)C3)CC2)c1C", "note": "(stereo not drawn)", "inhibition": "22.8% (inactive)"},
      {"compound": "CN(C)NC(=S)Nc1ccc2nc(-c3ccccn3)c(-c3ccccn3)nc2c1", "inhibition": "-38.7% (inactive)"},
      {"compound": "CCN(CC)c1ccc(/C=N/N2CCN(Cc3ccc(C)cc3)CC2)c(O)c1", "inhibition": "30.3% (inactive)"},
      {"compound": "O=C(N/N=C/c1ccco1)C1CC1c1ccccc1", "note": "(stereo not drawn)", "inhibition": "0.2% (inactive)"},
      {"compound": "CCN(CC)c1ccc(NC(=O)c2ccccc2F)cc1S(=O)(=O)Nc1ccccc1OC", "inhibition": "-13.8% (inactive)"},
      {"compound": "O=C(NC(=S)Nc1ccccc1N1CCOCC1)c1sc2ccccc2c1Cl", "inhibition": "7.5% (inactive)"},
      {"compound": "c1cc2[nH]snc2c2nc(C3CC3)nc12", "inhibition": "54.2% (active)"},
      {"compound": "Cc1ccc(S(=O)(=O)N2CCOCC2)cc1NC(=O)CN1CCN(c2ccc(O)cc2)CC1", "inhibition": "53.9% (active)"},
      {"compound": "O=c1[nH]ccc2c([N+](=O)[O-])cccc12", "inhibition": "55.2% (active)"},
      {"compound": "Cc1cc(NC(=O)CN2C(=O)/C(=C/c3cccc(Br)c3)SC2=S)no1", "inhibition": "-9.8% (inactive)"},
      {"compound": "Cc1cc(N/N=C/c2ccccc2O)nc(-c2ccccc2O)n1", "inhibition": "48.2% (inactive)"},
      {"compound": "N#C/C(=C\\c1cc(Cl)cc(Cl)c1O)C(=O)NC1CCCCC1", "inhibition": "66.7% (active)"},
      {"compound": "O=C(CSc1nnc(COc2ccccc2)n1Cc1ccco1)NCc1ccco1", "inhibition": "2.2% (inactive)"},
      {"compound": "Nc1nc2c(Cl)ccc(Cl)c2s1", "inhibition": "8% (inactive)"},
      {"compound": "O=C(Nc1ccc(N2CCCCCC2)cc1)c1ccccc1Cl", "inhibition": "27.3% (inactive)"},
      {"compound": "CCN(CC)c1cc(C)c2cc(NC(=O)c3ccc(Br)o3)ccc2n1", "inhibition": "70.4% (active)"},
      {"compound": "CC(=O)Nc1ccc(N(C(=O)CNC(=O)c2ccco2)C(C(=O)NCC2CCCO2)c2ccccc2)cc1", "note": "(stereo not drawn)", "inhibition": "-1.6% (inactive)"},
      {"compound": "O=C(/C=C/c1c[nH]c2ccccc12)c1cccc2ccccc12", "inhibition": "42% (inactive)"},
      {"compound": "C=CCn1c(C)cc(C)c(C#N)c1=O", "inhibition": "-6.4% (inactive)"},
      {"compound": "c1ccn2c(Cc3nnc4ccccn34)nnc2c1", "inhibition": "-7.1% (inactive)"},
      {"compound": "CC1CN(C)C(C)C/C1=N/Oc1ccccc1[N+](=O)[O-]", "note": "(stereo not drawn)", "inhibition": "42.3% (inactive)"},
      {"compound": "Cc1ccc(C)c(N2CCN(C(=S)Nc3ccc4nc(N5CCOCC5)cc(C)c4c3)CC2)c1", "inhibition": "58.5% (active)"},
      {"compound": "Cc1cc(N2CCN(c3ccc([N+](=O)[O-])c4cccnc34)CC2)c2ccccc2n1", "inhibition": "46.7% (inactive)"},
      {"compound": "COc1cccc(-n2c(C)c3c(OC)cccc(=O)c3c2C)c1", "inhibition": "61% (active)"},
      {"compound": "CCOC(=O)c1cc2cc3ccccc3cc2[nH]1", "inhibition": "53.2% (active)"},
      {"compound": "CN(C)c1ccc(C=Nc2ccccc2)cc1", "inhibition": "-10.5% (inactive)"},
      {"compound": "Cc1ccc(O)c(CNc2ccccn2)c1", "inhibition": "-7.2% (inactive)"},
      {"compound": "Cc1ccccc1C(=O)Nc1ccc2c(C#N)c3nc4ccccc4nc3n2c1", "inhibition": "6.1% (inactive)"},
      {"compound": "Nc1nc(SCC(=O)NCCOCCO)nc2sc3c(c12)CCCC3", "inhibition": "2.8% (inactive)"},
      {"compound": "Cc1nc2ccccc2c(=O)n1/N=C/c1c(O)ccc2ccccc12", "inhibition": "17.6% (inactive)"},
      {"compound": "COC(=O)c1cccc(NS(C)(=O)=O)c1C", "inhibition": "-5.8% (inactive)"},
      {"compound": "COc1ccc(NS(=O)(=O)c2cc(NC(=O)Cn3cnc4c3c(=O)n(C)c(=O)n4C)ccc2C)cc1", "inhibition": "8.9% (inactive)"},
      {"compound": "COCCCNC(=O)Cn1cnc2sc(C)c(S(=O)(=O)N3CCN(c4ncccn4)CC3)c2c1=O", "inhibition": "9.4% (inactive)"},
      {"compound": "Cc1ccc(C)c(N2CCN(CCCNC(=O)Cn3cccc3C(=O)c3ccccc3)CC2)c1", "inhibition": "-7.6% (inactive)"},
      {"compound": "COc1ccc(S(=O)(=O)/N=C2/C=CC(=O)C(C)=C2C)cc1", "inhibition": "43.8% (inactive)"},
      {"compound": "Nn1cnnc1N/N=C/c1cc([N+](=O)[O-])c(Cl)cc1Cl", "inhibition": "-35.2% (inactive)"},
      {"compound": "COc1ccc(S(=O)(=O)N2CCN(CC(=O)Nc3ccc(F)c(F)c3)CC2)cc1", "inhibition": "-16.5% (inactive)"},
      {"compound": "CCOC(=O)C1CCN(C(=O)CSc2nccc(C)n2)CC1", "inhibition": "-8.5% (inactive)"}
    ]}
  ]
}
